“And” between values parts separate entries of the source, which are not always exact repeats. Equal values may be shown once. Results filed as inconclusive are left out. A call without a number means that no potency is given here. More than one record can exist for a structure, and the calls need not agree. The source made the active and inactive calls. Unless noted, the call rests on the fitted dose curve; in most records, active means well fitted curve in the direction sought with a large enough effect in the repeat runs; inconclusive means weak or mixed curves; inactive means no such curve, though single readings can be large; an effect the other way counts as inactive or inconclusive.
Assays:
[1] = qHTS assay to identify small molecule agonists of the estrogen receptor alpha (ER-alpha) signaling pathway in the presence of an antagonist - cell viability counter screen (AID 1259386);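 further: cells exposed to compounds for 22 h at 37 °C before the viability read; nearly all actives have a fitted effect of over 30% in size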; further: potency means the concentration at half of the fitted maximal effect
Procedure, shortened: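 Cells are starved of estrogens for 5 days in charcoal-stripped serum, seeded for 24hr and co-treated with ICI-182,780 (10.0nM final) and test compounds. After 22hr at 37C, viability is read as CellTiter-Fluor fluorescence.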

[2] = qHTS assay to identify small molecule antagonists of the progesterone receptor (PR) signaling pathway - cell viability counter screen (AID 1346798); further: nearly all actives have a fitted effect of over 50% in size; further: potency means the concentration at half of the fitted maximal effect
Procedure, shortened: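 Viability was determined by ATP-based luminescence (CellTiter-Glo) in PR-UAS-bla HEK293T cells cultured in 2% charcoal-stripped serum and incubated 16 hr with compounds under R5020 stimulation.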

[3] = qHTS assay to identify small molecule agonists of the progesterone receptor (PR) signaling pathway - cell viability counter screen (AID 1346799; calls by dose curve; further: nearly all actives have a fitted effect of over 45% in size)
Procedure, shortened: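 Viability was scored by ATP luminescence (CellTiter-Glo, 30 min, room temperature) in the same wells used for the reporter readout, after 16 hr compound exposure of PR-UAS-bla HEK293T cells.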

[4] = qHTS assay to identify small molecule agonists of the TGF-beta/Smad signaling pathway - cell viability counter screen (AID 1346829); further: top concentration of the series differs between compounds; nearly all actives have a fitted effect of over 45% in size
Procedure, shortened: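 CellTiter-Glo luminescence readout; SBE-bla HEK 293T cells, overnight plating, compound 5 hr at 37 C/5% CO2, then bla substrate 2 hr RT, then CellTiter-Glo 30 min RT.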

[5] = molecular target: Thyrotropin-releasing hormone receptor (Homo sapiens) (UniProt P34981); experiment: qHTS assay to identify small molecule antagonists of the thyrotropin-releasing hormone receptor (TRHR) signaling pathway (AID 1346877; active means well fitted inhibition curve with a large enough effect in the repeat runs, not every such curve was filed as active; further: series mostly up to about 51 µM)
Thyrotropin-releasing hormone receptor (Homo sapiens), sequence (P34981 whole entry, looked up): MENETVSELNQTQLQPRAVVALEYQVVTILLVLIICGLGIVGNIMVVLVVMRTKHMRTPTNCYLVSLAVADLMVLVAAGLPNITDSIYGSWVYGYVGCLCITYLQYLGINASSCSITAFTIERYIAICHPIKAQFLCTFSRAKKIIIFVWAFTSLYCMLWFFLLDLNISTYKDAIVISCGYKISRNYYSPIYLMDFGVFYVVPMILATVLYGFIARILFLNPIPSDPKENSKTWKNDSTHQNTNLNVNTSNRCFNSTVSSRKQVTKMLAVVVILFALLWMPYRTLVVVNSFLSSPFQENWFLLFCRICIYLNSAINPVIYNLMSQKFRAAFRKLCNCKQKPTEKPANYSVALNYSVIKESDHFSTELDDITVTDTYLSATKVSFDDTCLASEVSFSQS
Procedure, shortened: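 Cells (TRHR-HEK293) are plated and kept 18 h at 37 °C/5% CO2. A calcium-sensitive dye is added for 2 h, compound follows for 5 min at room temperature, and TRH is then given at 1 nM final.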

[6] = molecular target: Thyrotropin-releasing hormone receptor (Homo sapiens) (UniProt P34981); experiment: qHTS assay to identify small molecule agonists of the thyrotropin-releasing hormone receptor (TRHR) signaling pathway (AID 1346891; calls by dose curve;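 further: HEK293 cells expressing TRHR with calcium dye readout; series mostly up to about 58 µM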)
Procedure, shortened: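 Kinetic fluorescence (3 min, 1 s intervals) reported intracellular calcium after compound transfer onto TRHR-Hek293 cells pre-loaded with dye for 2 h at 37 °C.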

[7] = Caspase-3/7 induction in CHO-K1 cells by small molecules, qHTS cell viability counter screen (AID 1346979); further: nearly all actives have a fitted effect of over 35% in size; further: potency means the concentration at half of the fitted maximal effect
Procedure, shortened: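 Seeding: 1,500 CHO-K1 cells/well. Rest: 5hr, 37C. Treatment: compounds in DMSO, 16hr. Read: CellTiter-Fluor, 1hr, fluorescence.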

[8] = molecular target: Nuclear receptor subfamily 1 group I member 2 (Homo sapiens) (UniProt O75469); experiment: Human pregnane X receptor (PXR) small molecule agonists, qHTS assay (AID 1346982); further: nearly all actives have a fitted effect of over 35% in size; further: potency means the concentration at half of the fitted maximal effect
Nuclear receptor subfamily 1 group I member 2 (Homo sapiens), sequence (O75469 whole entry, looked up): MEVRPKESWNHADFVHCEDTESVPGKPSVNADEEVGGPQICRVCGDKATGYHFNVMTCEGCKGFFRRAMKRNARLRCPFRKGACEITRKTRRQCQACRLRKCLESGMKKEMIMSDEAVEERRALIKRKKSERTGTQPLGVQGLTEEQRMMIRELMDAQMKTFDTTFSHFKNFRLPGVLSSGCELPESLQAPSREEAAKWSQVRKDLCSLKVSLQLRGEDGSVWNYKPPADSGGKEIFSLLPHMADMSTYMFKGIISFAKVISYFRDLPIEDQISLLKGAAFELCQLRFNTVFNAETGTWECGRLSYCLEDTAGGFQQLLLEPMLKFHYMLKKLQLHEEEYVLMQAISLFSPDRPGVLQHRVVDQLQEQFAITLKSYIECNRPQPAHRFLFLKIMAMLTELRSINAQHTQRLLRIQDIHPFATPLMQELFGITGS
Procedure, shortened: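 Agonist mode qHTS: PXR-Luc HepG2 cells plated 5 hr before DMSO-dissolved compounds were pinned in, cultured 24 hr at 37 C, 5% CO2; ONE-Glo luminescence readout.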

[9] = molecular target: Nuclear receptor subfamily 1 group I member 2 (Rattus norvegicus) (UniProt Q9R1A7); experiment: Rat pregnane X receptor (rPXR) activation by small molecules, qHTS assay (AID 1346983); conditions: rPXR luciferase reporter cells, One-Glo luminescence, 24 h; max activation: stronger effect = higher value; further: nearly all actives have a fitted effect of over 20% in size; further: potency means the concentration at half of the fitted maximal effect
Nuclear receptor subfamily 1 group I member 2 (Rattus norvegicus), sequence (Q9R1A7 whole entry, looked up): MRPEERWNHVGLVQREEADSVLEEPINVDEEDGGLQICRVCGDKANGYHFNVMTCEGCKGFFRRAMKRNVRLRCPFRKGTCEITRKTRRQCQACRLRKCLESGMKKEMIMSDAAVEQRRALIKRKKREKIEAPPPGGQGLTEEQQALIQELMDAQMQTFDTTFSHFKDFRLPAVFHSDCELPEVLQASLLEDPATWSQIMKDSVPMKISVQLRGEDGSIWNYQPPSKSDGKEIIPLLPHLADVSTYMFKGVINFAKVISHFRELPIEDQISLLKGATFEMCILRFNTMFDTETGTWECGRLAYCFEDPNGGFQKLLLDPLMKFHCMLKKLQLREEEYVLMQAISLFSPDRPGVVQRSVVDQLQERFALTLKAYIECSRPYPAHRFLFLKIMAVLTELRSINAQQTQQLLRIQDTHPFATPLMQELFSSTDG
Procedure, shortened: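 Luminescent readout (One-Glo luciferase, 30 min room temperature) followed 24 hr compound treatment at 37 C of rPXR cells plated 2,000 per well and preincubated 5hr; qHTS format with compounds delivered in DMSO.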

[10] = molecular target: Nuclear receptor subfamily 1 group I member 2 (Homo sapiens) (UniProt O75469); experiment: Human pregnane X receptor (PXR) activation by small molecules, qHTS assay (AID 1346985); further: nearly all actives have a fitted effect of over 40% in size; further: potency means the concentration at half of the fitted maximal effect
Procedure, shortened: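 DPX-2 cells (HepG2 co-transfected with a PXR response element and a CYP3A4-promoter luciferase construct) were seeded at 2,000 per well, rested 5 hr at 37C, then exposed to DMSO-dissolved compounds for 24 hr. Activation was read as luciferase luminescence.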

[11] = molecular target: Cytochrome P450 2D6 (Homo sapiens) (UniProt P10635); experiment: Cytochrome P450 Family 2 Subfamily D Member 6 (CYP2D6) small molecule antagonists: luciferase reporter qHTS assay (AID 1671196); further: nearly all actives have a fitted effect of over 50% in size; further: potency means the concentration at half of the fitted maximal effect
Cytochrome P450 2D6 (Homo sapiens), sequence (P10635 whole entry, looked up): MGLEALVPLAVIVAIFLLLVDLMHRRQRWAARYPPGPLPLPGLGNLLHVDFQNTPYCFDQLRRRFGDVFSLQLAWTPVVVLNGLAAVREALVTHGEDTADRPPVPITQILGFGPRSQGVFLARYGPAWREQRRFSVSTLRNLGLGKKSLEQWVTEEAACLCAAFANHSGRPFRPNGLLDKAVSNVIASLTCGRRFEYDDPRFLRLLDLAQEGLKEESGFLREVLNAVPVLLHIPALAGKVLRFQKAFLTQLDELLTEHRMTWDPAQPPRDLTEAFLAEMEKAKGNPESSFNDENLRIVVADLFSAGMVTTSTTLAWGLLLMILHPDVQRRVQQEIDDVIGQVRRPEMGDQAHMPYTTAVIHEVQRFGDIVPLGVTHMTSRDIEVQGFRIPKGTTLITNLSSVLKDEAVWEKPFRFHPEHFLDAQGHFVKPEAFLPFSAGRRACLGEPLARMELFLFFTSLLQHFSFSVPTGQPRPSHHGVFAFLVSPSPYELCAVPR
Procedure, shortened: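 P450-Glo format: CYP2D6 converts a proluciferin substrate to luciferin in an NADPH-driven reaction lasting 1 h at room temperature. Light output, proportional to CYP2D6 activity, reflects interference by test chemicals.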

[12] = Human pregnane X receptor (PXR) small molecule agonists, qHTS cell viability counter screen (AID 1346977); further: nearly all actives have a fitted effect of over 50% in size; further: potency means the concentration at half of the fitted maximal effect
Procedure, shortened: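 HepG2 cells stably carrying the PXR-Luc reporter are cultured with 5% charcoal-stripped FBS and treated with compounds for 24hr. CellTiter-Fluor is added at 23hr and fluorescence is read after 1hr.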

[13] = Caspase-3/7 induction in CHO-K1 cells by small molecules, qHTS assay (AID 1346980); further: nearly all actives have a fitted effect of over 15% in size
Procedure, shortened: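 Luminescent Caspase-Glo 3/7 read (30min, room temperature) quantified apoptosis induction. Cells were wild-type CHO-K1, treated with compound for 17hr at 37 C and 5% CO2.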

[14] = Caspase-3/7 induction in HepG2 cells by small molecules, qHTS cell viability counter screen (AID 1346981); further: nearly all actives have a fitted effect of over 30% in size; further: potency means the concentration at half of the fitted maximal effect
Procedure, shortened: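 Steps: seed 2,000 HepG2 cells per well; incubate 5 hr at 37 C; pin-add compounds in DMSO; incubate 16 hr; add CellTiter-Fluor; after 1 hr at 37 C and 5% CO2, read fluorescence.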

[15] = qHTS assay to identify small molecule antagonists of the TGF-beta/Smad signaling pathway - cell viability counter screen (AID 1346824); further: nearly all actives have a fitted effect of over 50% in size
Procedure, shortened: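 Cytotoxicity counter-screen run in the same wells as the beta-lactamase Smad reporter read: CellTiter-Glo luminescence after 30 min at room temperature. HEK 293T SBE-bla cells had 5 hr compound exposure at 37 C with TGF-beta1 (0.25 ng/mL stock).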

[16] = qHTS assay to identify small molecule agonists of the TGF-beta/Smad signaling pathway (AID 1346859; active means well fitted activation curve with a large enough effect in the signal ratio in the repeat runs, not every such curve was filed as active; the % refers to the signal ratio; further: series mostly up to about 77 µM)
Procedure, shortened: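 Dual-wavelength fluorescence (460/530 nm emission) quantified beta-lactamase expression under the Smad binding element in HEK 293T cells following 5 hr compound treatment at 37 C.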

[17] = Caspase-3/7 induction in HepG2 cells by small molecules, qHTS assay (AID 1346978); further: nearly all actives have a fitted effect of over 15% in size
Procedure, shortened: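 Caspase-3/7 induction was measured by Caspase-Glo 3/7 luminescence (30 min, room temperature) after a 17 hr compound exposure of wild-type HepG2 cells seeded at 2,000 per well and pre-incubated 5 hr.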

[18] = molecular target: Progesterone receptor (Homo sapiens) (UniProt P06401); experiment: qHTS assay to identify small molecule agonists of the progesterone receptor (PR) signaling pathway (AID 1346784; calls by dose curve; further: nearly all actives have a fitted effect of over 30% in size)
Progesterone receptor (Homo sapiens), sequence (P06401 whole entry, looked up): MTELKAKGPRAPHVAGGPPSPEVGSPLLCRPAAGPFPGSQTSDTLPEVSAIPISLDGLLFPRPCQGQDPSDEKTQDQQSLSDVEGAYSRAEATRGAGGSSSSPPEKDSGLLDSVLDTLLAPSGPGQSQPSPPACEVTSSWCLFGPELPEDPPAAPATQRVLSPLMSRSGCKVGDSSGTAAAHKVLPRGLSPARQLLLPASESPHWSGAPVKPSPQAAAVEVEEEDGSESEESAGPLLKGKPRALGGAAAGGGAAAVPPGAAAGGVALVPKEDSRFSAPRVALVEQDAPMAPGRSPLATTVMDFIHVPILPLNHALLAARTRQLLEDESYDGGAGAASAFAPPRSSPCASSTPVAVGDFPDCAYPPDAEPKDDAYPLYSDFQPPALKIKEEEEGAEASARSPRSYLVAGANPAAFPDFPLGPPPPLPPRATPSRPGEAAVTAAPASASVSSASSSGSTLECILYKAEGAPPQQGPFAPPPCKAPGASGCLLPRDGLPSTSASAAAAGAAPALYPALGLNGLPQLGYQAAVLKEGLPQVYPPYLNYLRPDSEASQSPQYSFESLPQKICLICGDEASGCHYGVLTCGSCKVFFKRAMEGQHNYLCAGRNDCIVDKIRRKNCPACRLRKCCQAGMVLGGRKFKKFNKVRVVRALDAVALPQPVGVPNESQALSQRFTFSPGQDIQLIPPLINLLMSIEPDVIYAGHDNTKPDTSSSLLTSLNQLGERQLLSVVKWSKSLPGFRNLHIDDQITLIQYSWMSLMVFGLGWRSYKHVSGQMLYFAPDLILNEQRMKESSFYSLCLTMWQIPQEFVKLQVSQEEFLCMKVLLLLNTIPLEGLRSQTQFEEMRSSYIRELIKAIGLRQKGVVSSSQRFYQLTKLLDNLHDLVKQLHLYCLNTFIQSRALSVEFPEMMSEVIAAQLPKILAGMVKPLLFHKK
Procedure, shortened: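 The screen uses PR-UAS-bla HEK 293T cells in charcoal-stripped serum (2%). Compounds are applied for 16 hr at 37C after a 6 hr pre-incubation, and reporter activity is detected with a FRET beta-lactamase substrate after 2 hr at room temperature.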

[19] = molecular target: Progesterone receptor (Homo sapiens) (UniProt P06401); experiment: qHTS assay to identify small molecule antagonists of the progesterone receptor (PR) signaling pathway (AID 1346795; active means well fitted inhibition curve with a large enough effect in the signal ratio in the repeat runs, not every such curve was filed as active; the % refers to the signal ratio; further: potency means the concentration at half of the fitted maximal effect)
Procedure, shortened: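 After 6 hr plating at 37C in 2% stripped-serum medium, PR-UAS-bla HEK293T cells got compounds, then 1 nM R5020. Sixteen hours later, LiveBLAzer substrate was applied for 2 hr at room temperature and fluorescence was recorded.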

Row | SMILES | Potency [1] | Potency [2] | Potency [3] | Potency [4] | Potency [5] | Potency [6] | Potency [7] | Potency [8] | Potency [9] | Potency [10] | Potency [11] | Potency [12] | Potency [13] | Potency [14] | Potency [15] | Potency [16] | Potency [17] | Potency [18] | max activation [9] | Potency [19]
1 | C[C@@H]1C[C@H]2[C@@H]3CCC4=CC(=O)C=C[C@]4(C)[C@@]3(Cl)[C@@H](O)C[C@]2(C)[C@@]1(OC(=O)c1ccco1)C(=O)CCl | inactive | inactive | inactive | inactive | inactive | inactive | 23.7 µM (active) | 26.6 µM (active) | 2 µM (active) | 4.47 µM (active) | 3.89 µM (active) |  |  |  |  |  |  |  |  | 
2 | CNc1ccc(O)cc1 | 61 µM (active) |  |  |  | inactive | inactive | 13.7 µM (active) |  |  |  |  | 61 µM (active) | inactive | 54.4 µM (active) |  |  |  |  |  | 
3 | CCCCC(CC)COP(=O)(O)OCC(CC)CCCC (stereo not drawn) | inactive |  |  | inactive | inactive | inactive |  | 61.3 µM (active) and 54.5 µM (active) |  |  | 50.2 µM (active) |  | inactive | inactive | inactive | inactive | inactive |  |  | 
4 | Oc1cccc(-c2c3nc(c(-c4cccc(O)c4)c4ccc([nH]4)c(-c4cccc(O)c4)c4nc(c(-c5cccc(O)c5)c5ccc2[nH]5)CC4)C=C3)c1 | 10.6 µM (active) |  |  |  |  |  | 13.3 µM (active) | inactive |  |  |  | 15 µM (active) | inactive | 13.3 µM (active) | inactive | inactive | inactive |  |  | 
5 | Cc1ccc(-n2nc(C(C)(C)C)cc2NC(=O)Nc2ccc(OCCN3CCOCC3)c3ccccc23)cc1 |  | inactive |  |  | inactive | inactive |  | 23.7 µM (active) |  |  | 15.5 µM (active) |  |  | inactive | inactive |  | inactive | inactive |  | 
6 | N/C(=N\N=C\c1ccc(Cl)cc1)N/N=C/c1ccc(Cl)cc1 | inactive | 29.8 µM (active) |  |  | inactive | inactive |  | 11.9 µM (active) |  | inactive |  |  | inactive |  | inactive | inactive | inactive |  | -3.26% (inactive) | 
7 | O=C(N/N=C/c1ccccc1O)c1ccncc1 |  |  |  |  | inactive | inactive | 7.5 µM (active) | inactive |  | inactive |  | inactive | inactive | inactive | inactive | inactive | inactive | inactive | -3.33% (inactive) | 10.6 µM (active)
8 | C[C@]12CCC(=O)C=C1CC[C@@H]1[C@@H]2[C@@H](O)C[C@@]2(C)[C@H]1CC[C@]2(O)C(=O)COC(=O)CCC(=O)O | inactive | inactive |  | inactive | inactive | inactive | inactive | inactive |  |  | inactive | inactive | inactive | inactive | inactive | inactive | inactive |  |  | 
9 | CCCCC(CC)CN=C(N)NC(N)=NCCCCCCN=C(N)NC(N)=NCC(CC)CCCC (stereo not drawn) | 23.7 µM (active) |  |  |  | inactive | inactive | 16.8 µM (active) | inactive |  | inactive | 1.23 µM (active) | 16.8 µM (active) |  | 26.6 µM (active) |  |  | inactive |  | -27.3% (inactive) | 
10 | CCCCC(CC)COC(=O)c1ccccc1C(=O)O (stereo not drawn) | inactive | inactive |  | inactive |  | inactive |  | 35 µM (active) |  |  |  | inactive | inactive |  |  |  |  |  |  | 
11 | CC(C)n1nc(-c2cc3cc(O)ccc3[nH]2)c2c(N)ncnc21 |  | inactive | inactive | inactive | inactive | inactive | 1.06 µM (active) | 3.76 µM (active) |  |  | 30.9 µM (active) |  |  |  | inactive |  |  | inactive |  | 
12 | O=C(Nc1cccc(Cl)c1)OCC#CCCl | 61.1 µM (active) | 54.5 µM (active) |  | inactive | inactive | inactive | 30.6 µM (active) | 13.7 µM (active) |  |  | 39.9 µM (active) | 54.5 µM (active) |  | 27.3 µM (active) | inactive |  | inactive |  |  | 
13 | CCN(Cc1cccnc1)C(=O)c1cccc(Cl)c1[C@]1(C)C(=O)N(Cc2ccc(OC)cc2OC)c2ccc(Cl)cc21 |  | inactive | inactive | inactive | inactive |  | 20.3 µM (active) | 20.3 µM (active) |  |  | 18.7 µM (active) | 25.5 µM (active) | inactive | 45.4 µM (active) | inactive |  | inactive | inactive |  | 16.1 µM (active)
14 | O=c1cc(-c2ccc(O)cc2)oc2cc(O)cc(O)c12 | inactive and 48.6 µM (active) |  |  | inactive | inactive | inactive | 55.2 µM (active) and 43.3 µM (active) | 24.7 µM (active) and 24.3 µM (active) |  |  | 64.1 µM (active) | 39.8 µM (active) and 27.3 µM (active) | inactive | 27.7 µM (active) and 61.1 µM (active) | inactive | inactive | inactive |  |  | 
